Of roughly 7,900 targets only a part is listed; those with a hit were picked by preference. About 0.6% of all pairs of compound and target were hits. Unmarked numbers belong to inactive results.
How the values were obtained:
Experiment in all cases: log2 fold change, soluble protein after heating vs DMSO (PISA); higher = thermal stabilisation; K562 cells, 10 uM, 30 min; active = over 0.2 and 3.5 SD of the protein, either way, in both replicates (recomputed)
[1] = compound: NC(=O)Nc1cc(-c2cccc(F)c2)sc1C(=O)N[C@H]1CCCNC1
Summary of the method: (§1)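 K562 cells (2×10^6 cells/mL) were treated with 10 μM compound for 30 min, and aliquots were heated for 3 min over 48°C-58°C. Pooled aliquots were extracted in PBS with 0.5% NP-40 at 4°C, and the supernatant after 21,000xg for 90 min was measured by TMTpro 16plex LC-MS/MS with channel sums equalised. Reported thermal stability, relative to control samples and from duplicates, is a log2 fold change.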

[2] = compound: NC(=O)c1cnc(N[C@@H]2CCCC[C@@H]2N)nc1Nc1cccc(-n2nccn2)c1
Summary of the method: as §1

[3] = compound: NC1(c2ccc(-c3nc4ccn5c(=O)[nH]nc5c4cc3-c3ccccc3)cc2)CCC1
Summary of the method: as §1

[4] = compound: NCC(=O)Nc1ccc(-n2nc(C(F)(F)F)cc2-c2ccc3c(ccc4ccccc43)c2)cc1
Summary of the method: as §1

entinostat = compound: Nc1ccccc1NC(=O)c1ccc(CNC(=O)OCc2cccnc2)cc1 [entinostat]
Summary of the method: as §1

vorinostat = compound: O=C(CCCCCCC(=O)Nc1ccccc1)NO [vorinostat]
Summary of the method: as §1

citarinostat = compound: O=C(CCCCCCNC(=O)c1cnc(N(c2ccccc2)c2ccccc2Cl)nc1)NO [citarinostat]
Summary of the method: as §1

silmitasertib = compound: O=C(O)c1ccc2c(c1)nc(Nc1cccc(Cl)c1)c1ccncc12 [silmitasertib]
Summary of the method: as §1

[5] = compound: O=C1NC(=O)C(c2cnc3ccccn23)=C1c1cn2c3c(cc(F)cc13)CN(C(=O)N1CCCCC1)CC2
Summary of the method: as §1

[6] = compound: c1cc(OCCN2CCCCC2)cc(-c2n[nH]c3ccc(-c4nnc[nH]4)cc23)c1
Summary of the method: as §1

Chain of UniProt Q9Y6Y8 (Q9Y6Y8 whole entry, looked up): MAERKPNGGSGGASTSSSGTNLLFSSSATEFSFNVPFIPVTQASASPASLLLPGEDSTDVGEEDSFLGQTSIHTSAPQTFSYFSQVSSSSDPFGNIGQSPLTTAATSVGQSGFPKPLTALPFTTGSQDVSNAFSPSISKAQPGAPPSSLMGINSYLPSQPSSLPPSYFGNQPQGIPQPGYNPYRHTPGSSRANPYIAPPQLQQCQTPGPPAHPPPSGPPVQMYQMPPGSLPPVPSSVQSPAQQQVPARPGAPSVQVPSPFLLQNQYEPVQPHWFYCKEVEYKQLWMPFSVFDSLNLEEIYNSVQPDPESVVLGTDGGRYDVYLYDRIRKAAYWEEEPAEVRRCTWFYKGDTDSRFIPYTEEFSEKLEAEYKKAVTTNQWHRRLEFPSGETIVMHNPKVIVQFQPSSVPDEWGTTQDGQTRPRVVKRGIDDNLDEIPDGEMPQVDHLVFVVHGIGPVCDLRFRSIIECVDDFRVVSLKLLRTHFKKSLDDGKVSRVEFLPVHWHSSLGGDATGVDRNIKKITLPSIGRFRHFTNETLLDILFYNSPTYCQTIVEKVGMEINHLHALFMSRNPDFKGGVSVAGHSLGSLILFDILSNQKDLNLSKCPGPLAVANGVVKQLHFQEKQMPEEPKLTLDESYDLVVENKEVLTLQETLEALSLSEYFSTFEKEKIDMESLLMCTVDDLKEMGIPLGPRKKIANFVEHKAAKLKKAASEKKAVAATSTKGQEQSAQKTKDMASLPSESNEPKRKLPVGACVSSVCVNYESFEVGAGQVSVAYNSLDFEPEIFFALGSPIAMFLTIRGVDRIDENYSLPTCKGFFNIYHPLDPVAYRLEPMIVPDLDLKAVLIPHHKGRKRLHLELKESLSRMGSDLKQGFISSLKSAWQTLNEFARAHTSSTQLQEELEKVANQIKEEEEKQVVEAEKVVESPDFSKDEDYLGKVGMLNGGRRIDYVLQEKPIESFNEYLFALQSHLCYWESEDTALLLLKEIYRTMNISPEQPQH
Chain of UniProt Q9HB90 (Q9HB90 whole entry, looked up): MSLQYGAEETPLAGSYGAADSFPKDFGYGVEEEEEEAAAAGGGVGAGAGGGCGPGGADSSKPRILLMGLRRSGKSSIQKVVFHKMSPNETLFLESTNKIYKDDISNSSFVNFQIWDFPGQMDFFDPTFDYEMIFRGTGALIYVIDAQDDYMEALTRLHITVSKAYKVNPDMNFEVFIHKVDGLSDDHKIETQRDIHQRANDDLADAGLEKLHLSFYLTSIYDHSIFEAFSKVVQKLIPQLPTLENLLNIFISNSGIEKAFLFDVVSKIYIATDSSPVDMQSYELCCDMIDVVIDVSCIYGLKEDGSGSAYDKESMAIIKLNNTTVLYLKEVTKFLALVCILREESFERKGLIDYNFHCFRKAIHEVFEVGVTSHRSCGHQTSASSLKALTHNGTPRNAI
Chain of UniProt Q96ER3 (Q96ER3 whole entry, looked up): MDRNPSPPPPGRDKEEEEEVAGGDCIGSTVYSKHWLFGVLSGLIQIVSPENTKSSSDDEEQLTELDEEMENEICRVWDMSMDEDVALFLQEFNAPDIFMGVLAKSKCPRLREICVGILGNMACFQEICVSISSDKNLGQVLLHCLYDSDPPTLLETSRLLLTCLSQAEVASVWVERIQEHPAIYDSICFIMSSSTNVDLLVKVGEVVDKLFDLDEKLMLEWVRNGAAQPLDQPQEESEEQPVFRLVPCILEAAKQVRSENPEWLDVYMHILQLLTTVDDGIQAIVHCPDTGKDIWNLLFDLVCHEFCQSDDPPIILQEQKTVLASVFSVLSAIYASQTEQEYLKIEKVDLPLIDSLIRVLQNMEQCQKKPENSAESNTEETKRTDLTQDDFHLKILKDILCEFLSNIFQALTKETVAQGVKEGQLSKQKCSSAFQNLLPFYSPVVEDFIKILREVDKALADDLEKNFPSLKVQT
Chain of UniProt Q53H47 (Q53H47 whole entry, looked up): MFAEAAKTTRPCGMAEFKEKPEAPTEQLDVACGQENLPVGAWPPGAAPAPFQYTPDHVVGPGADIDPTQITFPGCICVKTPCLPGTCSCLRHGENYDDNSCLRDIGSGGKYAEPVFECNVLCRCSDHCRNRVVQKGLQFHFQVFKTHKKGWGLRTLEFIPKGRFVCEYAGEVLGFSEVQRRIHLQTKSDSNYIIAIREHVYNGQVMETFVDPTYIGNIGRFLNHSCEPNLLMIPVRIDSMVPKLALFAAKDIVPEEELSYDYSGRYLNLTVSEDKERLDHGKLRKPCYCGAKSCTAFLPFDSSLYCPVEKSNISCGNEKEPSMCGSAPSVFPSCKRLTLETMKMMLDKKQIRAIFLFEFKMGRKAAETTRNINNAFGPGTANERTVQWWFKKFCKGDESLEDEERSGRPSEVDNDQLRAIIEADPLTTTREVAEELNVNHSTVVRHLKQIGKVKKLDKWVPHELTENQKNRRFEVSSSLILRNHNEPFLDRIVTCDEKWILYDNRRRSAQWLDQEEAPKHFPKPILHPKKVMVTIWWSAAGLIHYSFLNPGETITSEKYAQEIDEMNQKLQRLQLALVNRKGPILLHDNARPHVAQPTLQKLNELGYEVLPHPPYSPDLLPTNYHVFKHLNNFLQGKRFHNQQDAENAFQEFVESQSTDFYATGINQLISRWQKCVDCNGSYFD
Chain of UniProt P63208 (P63208 whole entry, looked up): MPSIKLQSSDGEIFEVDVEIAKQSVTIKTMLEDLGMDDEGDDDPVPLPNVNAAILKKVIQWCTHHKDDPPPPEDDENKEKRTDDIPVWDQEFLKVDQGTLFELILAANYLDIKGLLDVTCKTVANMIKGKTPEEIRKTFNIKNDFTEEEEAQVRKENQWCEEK
Chain of UniProt Q9HB40 (Q9HB40 whole entry, looked up): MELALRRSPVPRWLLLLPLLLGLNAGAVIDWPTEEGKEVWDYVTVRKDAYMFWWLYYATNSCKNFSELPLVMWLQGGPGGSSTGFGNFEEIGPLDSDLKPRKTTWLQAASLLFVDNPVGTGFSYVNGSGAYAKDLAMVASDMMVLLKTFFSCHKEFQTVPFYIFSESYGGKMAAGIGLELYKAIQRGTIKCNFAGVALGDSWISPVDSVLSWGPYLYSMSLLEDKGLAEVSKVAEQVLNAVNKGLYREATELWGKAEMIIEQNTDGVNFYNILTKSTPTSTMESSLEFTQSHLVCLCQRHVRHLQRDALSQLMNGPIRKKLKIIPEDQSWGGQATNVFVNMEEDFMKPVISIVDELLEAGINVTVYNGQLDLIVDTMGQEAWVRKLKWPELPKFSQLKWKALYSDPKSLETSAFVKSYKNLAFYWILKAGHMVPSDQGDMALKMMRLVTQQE
Chain of UniProt Q8WXD2 (Q8WXD2 whole entry, looked up): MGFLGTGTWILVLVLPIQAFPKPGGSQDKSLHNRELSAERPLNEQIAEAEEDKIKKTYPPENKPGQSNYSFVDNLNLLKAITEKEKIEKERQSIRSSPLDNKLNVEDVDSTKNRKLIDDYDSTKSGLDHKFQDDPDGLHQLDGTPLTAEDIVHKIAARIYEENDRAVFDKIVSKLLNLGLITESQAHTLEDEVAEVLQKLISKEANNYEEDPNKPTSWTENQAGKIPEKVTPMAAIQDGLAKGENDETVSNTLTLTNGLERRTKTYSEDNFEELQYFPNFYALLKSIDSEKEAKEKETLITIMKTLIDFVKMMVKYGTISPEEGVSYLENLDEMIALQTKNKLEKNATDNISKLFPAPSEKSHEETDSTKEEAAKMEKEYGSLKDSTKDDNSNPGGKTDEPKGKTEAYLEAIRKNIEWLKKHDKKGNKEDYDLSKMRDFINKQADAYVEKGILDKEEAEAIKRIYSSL
Chain of UniProt P18754 (P18754 whole entry, looked up): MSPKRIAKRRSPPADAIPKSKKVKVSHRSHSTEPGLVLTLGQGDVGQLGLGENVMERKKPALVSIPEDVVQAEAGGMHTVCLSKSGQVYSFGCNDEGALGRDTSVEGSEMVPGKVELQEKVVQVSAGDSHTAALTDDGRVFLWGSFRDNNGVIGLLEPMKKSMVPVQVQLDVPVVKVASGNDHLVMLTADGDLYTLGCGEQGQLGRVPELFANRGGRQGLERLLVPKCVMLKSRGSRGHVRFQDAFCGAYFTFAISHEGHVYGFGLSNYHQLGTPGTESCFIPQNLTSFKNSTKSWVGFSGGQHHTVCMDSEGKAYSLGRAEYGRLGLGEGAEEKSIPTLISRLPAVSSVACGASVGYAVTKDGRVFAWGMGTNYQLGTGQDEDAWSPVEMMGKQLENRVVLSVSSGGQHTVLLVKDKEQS
Chain of UniProt P51151 (P51151 whole entry, looked up): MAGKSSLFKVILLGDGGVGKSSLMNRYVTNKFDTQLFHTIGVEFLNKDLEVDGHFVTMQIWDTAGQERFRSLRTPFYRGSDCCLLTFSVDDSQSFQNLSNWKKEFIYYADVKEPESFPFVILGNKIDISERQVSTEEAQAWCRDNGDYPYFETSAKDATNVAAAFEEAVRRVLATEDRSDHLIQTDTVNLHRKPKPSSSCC
Chain of UniProt Q8TD22 (Q8TD22 whole entry, looked up): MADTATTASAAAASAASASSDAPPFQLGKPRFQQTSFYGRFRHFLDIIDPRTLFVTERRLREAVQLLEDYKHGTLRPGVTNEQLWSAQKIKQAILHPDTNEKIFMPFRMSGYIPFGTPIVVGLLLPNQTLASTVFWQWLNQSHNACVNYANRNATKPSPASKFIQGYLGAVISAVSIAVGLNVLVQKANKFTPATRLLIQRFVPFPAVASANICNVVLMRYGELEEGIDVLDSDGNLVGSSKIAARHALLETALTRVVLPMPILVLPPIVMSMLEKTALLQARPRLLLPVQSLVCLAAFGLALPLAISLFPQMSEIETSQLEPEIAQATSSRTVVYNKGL
Chain of UniProt Q96D15 (Q96D15 whole entry, looked up): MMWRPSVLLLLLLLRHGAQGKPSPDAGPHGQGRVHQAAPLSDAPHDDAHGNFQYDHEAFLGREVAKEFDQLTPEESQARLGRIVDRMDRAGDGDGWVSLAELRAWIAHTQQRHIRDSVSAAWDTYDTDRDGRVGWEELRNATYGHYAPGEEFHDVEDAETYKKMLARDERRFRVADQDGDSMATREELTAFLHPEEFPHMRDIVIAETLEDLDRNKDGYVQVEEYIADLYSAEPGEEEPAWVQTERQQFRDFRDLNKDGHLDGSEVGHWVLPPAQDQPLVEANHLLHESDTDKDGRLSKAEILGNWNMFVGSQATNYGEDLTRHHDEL

Target	log2 fold change [1]	log2 fold change [2]	log2 fold change [3]	log2 fold change [4]	log2 fold change (entinostat)	log2 fold change (vorinostat)	log2 fold change (citarinostat)	log2 fold change (silmitasertib)	log2 fold change [5]	log2 fold change [6]
RIOK3 (UniProt O14730)	0.047	-0.005	-0.061	0.015	-0.005	0.043	0.036	-0.011	0.057	-0.046
RPS9 (UniProt P46781)	0.07	0.127	0.202	0.073	-0.058	-0.007	-0.058	0.007	0.076	-0.152
SH3GL1 (UniProt Q99961)	-0.049	-0.088	-0.106	-0.032	0.143	0.082	0.068	0.028	0.006	-0.041
SETMAR (UniProt Q53H47)	0.11	-0.024	0.05	-0.078	-0.032	0.004	-0.629 (active)	-0.064	-0.105	-0.255
SCPEP1 (UniProt Q9HB40)	0.036	0.001	-0.314 (active)	0.008	0.023	-0.037	-0.043	0.003	0.024	0.022
RRAGC (UniProt Q9HB90)	-0.001	-0.091	-0.265 (active)	-0.069	-0.004	-0.015	0.041	0.014	0.011	-0.027
RNASEH2A (UniProt O75792)	-0.017	-0.06	-0.181	-0.109	0.037	-0.145	0.015	0.014	-0.208	-0.015
RBM8A (UniProt Q9Y5S9)	-0.044	0.075	-0.045	-0.068	0.037	-0.025	0.03	0.011	-0.019	-0.076
SEC23IP (UniProt Q9Y6Y8)	-0.049	-0.152	-0.221	-0.033	0.049	0.065	0.055	-0.03	-0.058	-0.063
SAMSN1 isoform 3 (UniProt Q9NSI8)	-0.06	-0.067	-0.067	-0.028	0.099	0.009	0.06	0.063	-0.073	-0.025
SAAL1 (UniProt Q96ER3)	-0.091	0.031	-0.207	-0.058	0.04	0.006	0.011	0.119	-0.04	-0.013
RAB9A (UniProt P51151)	0.014	-0.026	-0.229 (active)	-0.022	0	0.035	0.039	-0.028	-0.032	-0.018
RHOXF2 (UniProt Q9BQY4)	0.004	0.015	0.039	0.013	-0.002	-0.091	0.006	0.045	-0.023	-0.036
SLBP (UniProt Q14493)	0.043	0.051	-0.028	-0.005	0.018	0.085	0.035	0.007	0.064	0.035
RPL38 (UniProt P63173)	-0.005	0.022	0.09	0.024	-0.022	0.002	-0.003	-0.008	0	-0.094
RCC1 isoform 2 (UniProt P18754)	-0.084	-0.174	-0.18	-0.066	0.132	0.094	0.026	-0.056	-0.132	-0.024
RRAS2 isoform 4 (UniProt P62070)	-0.068	0.03	0.08	0.038	-0.059	-0.069	0.01	0.048	-0.01	0.013
RPS18 (UniProt P62269)	-0.032	0.08	0.122	0.049	-0.083	0.023	-0.093	0	0.069	-0.145
SEPTIN5 (UniProt G3XAH0)	0.008	0.004	-0.142	0.016	-0.031	0.16		-0.023	-0.028	
RHEB (UniProt Q15382)	-0.042	-0.014	-0.058	-0.029	-0.012	0.002	0.022	-0.033	-0.038	-0.025
RCOR3 isoform 3 (UniProt Q9P2K3)	0.019	-0.067	-0.129	-0.177	0.1	0.127	0.115	-0.043		-0.075
RCN3 (UniProt Q96D15)	-0.042	-0.027	0.105	-0.013	-0.027	-0.122	-0.063	-0.002	-0.039	0.12
SCCPDH (UniProt Q8NBX0)	-0.113	-0.056	0.045	-0.024	-0.071	0.062	0.199	-0.004	0.123	0.33
SCG3 (UniProt Q8WXD2)	0.028	-0.051	0.114	0.061	0.009	0.025	-0.015	-0.029	0.018	-0.098
SLC1A5 (UniProt Q15758)	-0.057	0.117	0.155	0.03	-0.041	-0.039	-0.003	-0.016	-0.001	-0.03
SFXN5 (UniProt Q8TD22)	-0.043	0.042	-0.072	-0.095	-0.068	0.019	-0.028	-0.003	0.012	0.072
SKP1 (UniProt P63208)	0.015	0.011	0.034	0.047	0.037	0.16	-0.003	0	0.008	0.01
